# The entries come from a sample that favours the strongest signals as a whole.
# Tests used:
# Assay in all cases: glycan array binding signal (z-score within array); higher = stronger binding
# Conditions in all cases: glycan notation: IUPAC condensed, linker removed
# GlcA(b1-6)Gal = target: GlcA(b1-6)Gal
# Method in brief: (§1)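 The binding signal is a Z-score computed within each array and averaged over linkers. Arrays of the same protein sequence at different concentrations or buffers were also averaged together. Data originate from 3228 arrays in the Consortium for Functional Glycomics database, kept only where the protein sequence was available.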
# [1] = target: GlcNAc(a1-4)Gal(b1-4)GalNAc
# Method in brief: as §1
# [2] = target: GlcNAc(a1-4)Gal(b1-4)GlcNAc
# Method in brief: as §1
# [3] = target: GlcNAc(b1-3)Gal(b1-4)GlcNAc(b1-2)[GlcNAc(b1-3)Gal(b1-4)GlcNAc(b1-6)]Man(a1-6)[GlcNAc(b1-3)Gal(b1-4)GlcNAc(b1-2)Man(a1-3)]Man(b1-4)GlcNAc(b1-4)GlcNAc
# Method in brief: as §1
# [4] = target: GlcNAc(b1-3)Gal(b1-4)GlcNAc(b1-3)Gal(b1-4)GlcNAc(b1-3)Gal(b1-4)GlcNAc(b1-2)[GlcNAc(b1-3)Gal(b1-4)GlcNAc(b1-3)Gal(b1-4)GlcNAc(b1-3)Gal(b1-4)GlcNAc(b1-6)]Man(a1-6)[GlcNAc(b1-3)Gal(b1-4)GlcNAc(b1-3)Gal(b1-4)GlcNAc(b1-3)Gal(b1-4)GlcNAc(b1-2)Man(a1-3)]Man(b1-4)GlcNAc(b1-4)[Fuc(a1-6)]GlcNAc
# Method in brief: as §1
# [5] = target: GlcNAc(b1-3)Gal(b1-4)GlcNAc(b1-3)Gal(b1-4)GlcNAc(b1-3)Gal(b1-4)GlcNAc(b1-3)Gal(b1-4)GlcNAc(b1-2)Man(a1-3)[GlcNAc(b1-3)Gal(b1-4)GlcNAc(b1-3)Gal(b1-4)GlcNAc(b1-3)Gal(b1-4)GlcNAc(b1-3)Gal(b1-4)GlcNAc(b1-2)Man(a1-6)]Man(b1-4)GlcNAc(b1-4)GlcNAc
# Method in brief: as §1
# [6] = target: GlcNAc(b1-3)Gal(b1-4)GlcNAc(b1-6)[Gal(b1-3)]GalNAc
# Method in brief: as §1
# [7] = target: GlcNAc(b1-3)Gal(b1-4)GlcNAc(b1-6)[GlcNAc(b1-3)Gal(b1-3)]GalNAc
# Method in brief: as §1
# [8] = target: GlcNAc(b1-3)[GlcNAc(b1-6)]Gal(b1-4)GlcNAc
# Method in brief: as §1
# Kdn(a2-3)Gal(b1-3)GlcNAc = target: Kdn(a2-3)Gal(b1-3)GlcNAc
# Method in brief: as §1
# [9] = target: Man(a1-2)Man(a1-2)Man(a1-3)Man
# Method in brief: as §1
# Man(a1-2)Man(a1-3)Man = target: Man(a1-2)Man(a1-3)Man
# Method in brief: as §1
# [10] = target: Man(a1-3)[Man(a1-6)]Man(b1-4)GlcNAc(b1-4)GlcNAc
# Method in brief: as §1
# Man(a1-6)Man = target: Man(a1-6)Man
# Method in brief: as §1
# [11] = target: Neu5Ac(a2-3)Gal(b1-4)GlcNAc(b1-2)Man(a1-3)[Neu5Ac(a2-6)Gal(b1-4)GlcNAc(b1-2)Man(a1-6)]Man(b1-4)GlcNAc(b1-4)GlcNAc
# Method in brief: as §1
# [12] = target: Neu5Ac(a2-3)Gal(b1-4)GlcNAc(b1-2)[Neu5Ac(a2-3)Gal(b1-4)GlcNAc(b1-6)]Man(a1-6)[Neu5Ac(a2-3)Gal(b1-4)GlcNAc(b1-2)Man(a1-3)][GlcNAc(b1-4)]Man(b1-4)GlcNAc(b1-4)GlcNAc
# Method in brief: as §1
# [13] = target: Neu5Ac(a2-3)Gal(b1-4)GlcNAc(b1-3)Gal(b1-4)GlcNAc(b1-3)Gal(b1-4)GlcNAc(b1-2)Man(a1-3)[Neu5Ac(a2-3)Gal(b1-4)GlcNAc(b1-3)Gal(b1-4)GlcNAc(b1-3)Gal(b1-4)GlcNAc(b1-2)Man(a1-6)]GalNAc
# Method in brief: as §1
# [14] = target: Neu5Ac(a2-3)Gal(b1-4)GlcNAc(b1-3)Gal(b1-4)GlcNAc(b1-6)[Gal(b1-3)]GalNAc
# Method in brief: as §1
# [15] = target: Neu5Ac(a2-3)Gal(b1-4)[Fuc(a1-3)]GlcNAc(b1-3)Gal
# Method in brief: as §1
# [16] = target: Neu5Ac(a2-3)Gal(b1-4)[Fuc(a1-3)]GlcNAc(b1-3)GalNAc
# Method in brief: as §1
# [17] = target: Neu5Ac(a2-6)Gal(b1-3)GlcNAc(b1-3)[Gal(b1-4)GlcNAc(b1-6)]Gal(b1-4)Glc
# Method in brief: as §1
# Neu5Ac(a2-6)Gal(b1-4)Glc = target: Neu5Ac(a2-6)Gal(b1-4)Glc
# Method in brief: as §1
# [18] = target: Neu5Ac(a2-6)Gal(b1-4)GlcNAc(b1-2)Man(a1-3)[Neu5Ac(a2-6)Gal(b1-4)GlcNAc(b1-2)Man(a1-6)]Man(b1-4)GlcNAc(b1-4)GlcNAc
# Method in brief: as §1
# [19] = target: Neu5Ac(a2-6)Gal(b1-4)GlcNAc(b1-3)Gal(b1-4)GlcNAc(b1-3)Gal(b1-4)GlcNAc(b1-2)Man(a1-3)[Neu5Ac(a2-6)Gal(b1-4)GlcNAc(b1-3)Gal(b1-4)GlcNAc(b1-3)Gal(b1-4)GlcNAc(b1-2)Man(a1-6)]GalNAc
# Method in brief: as §1
# Neu5Ac(a2-6)GalNAc = target: Neu5Ac(a2-6)GalNAc
# Method in brief: as §1
# [20] = target: Neu5Ac(a2-6)GalNAc(b1-4)GlcNAc
# Method in brief: as §1
# [21] = target: Neu5Ac(a2-8)Neu5Gc(a2-3)Gal(b1-4)GlcNAc
# Method in brief: as §1
# [22] = target: Neu5Ac9Ac(a2-6)Gal(b1-4)GlcNAc
# Method in brief: as §1
binder,measurement,setting,value
PX14343G-pdi-535-24-535 (Parabacteroides distasonis) (protein) LDTVPKDQLAPSTTWQTEADAKGFIVGCYKDLLDGNTLLYLDCGSDIGYNNFPWEGFRPWGDGSLSSSNPGQILYDYKSIRKANTFLENVDKVTFSSDAVKANYVAQAKAIRAYKYFLMNWWYGGVPIISSYSSADEAKVERNTEQEVRDYIAKDLDEALAGIAEAPEARGYIAKGAVLAIKMREALYYGDWQKAKDAAKAIIDLKQYELDPDYTNLFKVSGVDSKEIILADQNIETLDGLGTIGQMYNNVDQGWSSIVPTQNLVDMYEMSDGLTKEESKTYDAKHPFANRDPRMAMTILYPGRDWRGDVLNTLDEKLQDGTVNKNFPTYTDNASKSALTWAKYLDPMDQYGDVWSSGACPIVFRYAEVLLTYAEAANELSGPSDEIYGYLNQIRQRVGMGEVDKAKYGTKDKLRELIRRERTVELAGEGLRRADIVRWQEDGKMLAEKVMNGDLLRVTGTINYGESEPTKRAEITGTAVIETRQFSSRNRYLPIPQTSMDKNPNLKQNPGY,glycan array binding signal (z-score),GlcA(b1-6)Gal,-0.046
same,glycan array binding signal (z-score),[1],-1.02
same,glycan array binding signal (z-score),[2],2.04
same,glycan array binding signal (z-score),[3],2.37
same,glycan array binding signal (z-score),[4],0.865
same,glycan array binding signal (z-score),[5],0.208
same,glycan array binding signal (z-score),[6],-1.23
same,glycan array binding signal (z-score),[7],0.869
same,glycan array binding signal (z-score),[8],1
same,glycan array binding signal (z-score),Kdn(a2-3)Gal(b1-3)GlcNAc,0.143
same,glycan array binding signal (z-score),[9],0.086
same,glycan array binding signal (z-score),Man(a1-2)Man(a1-3)Man,-0.387
same,glycan array binding signal (z-score),[10],-0.762
same,glycan array binding signal (z-score),Man(a1-6)Man,2.08
same,glycan array binding signal (z-score),[11],-0.159
same,glycan array binding signal (z-score),[12],-0.038
same,glycan array binding signal (z-score),[13],2
same,glycan array binding signal (z-score),[14],1.55
same,glycan array binding signal (z-score),[15],-0.539
same,glycan array binding signal (z-score),[16],0.588
same,glycan array binding signal (z-score),[17],-0.502
same,glycan array binding signal (z-score),Neu5Ac(a2-6)Gal(b1-4)Glc,-0.218
same,glycan array binding signal (z-score),[18],-0.872
same,glycan array binding signal (z-score),[19],1.49
same,glycan array binding signal (z-score),Neu5Ac(a2-6)GalNAc,-0.874
same,glycan array binding signal (z-score),[20],-0.103
same,glycan array binding signal (z-score),[21],16.3
same,glycan array binding signal (z-score),[22],0.187
